Among the data in PubChem BioAssay (EPA / NIEHS) are outcome and AC50 values, retold here.

Each structure is given as a SMILES string. Active and inactive are the calls of the source. Rule for the calls: active = hit-call score of the fitted dose curve at least 0.9, where 1 is the maximum; inactive = score below 0.9.

Read-out in assay [1]: Interleukin-8 (IL8), CXCL8 (gene 3576)
Put plainly: BSK_hDFCGF_IL8: BioMAP Diversity Plus: hDFCGF Assay for Interleukin-8 (IL8) Biomarker Activity (AID 2283058). The settings on record: primary human foreskin fibroblasts; actives raise or lower the signal. Put shortly: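 Primary human foreskin fibroblasts (hDFCGF system) dosed with chemical; IL-8 measured by ELISA 24 hours later. Bidirectional curve fitting relative to DMSO baseline; cytotoxicity tracked in parallel cultures by SRB total protein staining.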

Assay [2] can be described thus: BSK_hDFCGF_Proliferation: Cell Proliferation Assessment in the BioMAP Diversity Plus: hDFCGF Assay (AID 2283059).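 Note: curves fitted for both rise and fall of signal versus DMSO baseline.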 The settings on record: primary human foreskin fibroblasts. In outline:
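Sub-confluent human foreskin fibroblast cultures receive test chemical […]. Relative cell number is quantified by sulforhodamine B staining (0.1%, after 10% TCA fixation) at 560 nm, with bidirectional fitting referenced to DMSO.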

Read-out in assay [3]: Macrophage colony-stimulating factor (MCSF), CSF1 (gene 1435)
The assay is described as follows: BSK_hDFCGF_MCSF: BioMAP Diversity Plus: hDFCGF Assay for Macrophage colony-stimulating factor (MCSF) Biomarker Activity (AID 2283060). The conditions noted are these: primary human foreskin fibroblasts; actives raise or lower the signal. Put shortly: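 Human foreskin fibroblast primary cultures; M-CSF measured by ELISA 24 hours after chemical dosing. Bidirectional fitting relative to DMSO, with overt cytotoxicity tracked by parallel SRB total-protein staining (0.1% SRB, 10% TCA fixation, 560 nm).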

Assay [4] in a line: BSK_hDFCGF_SRB: Viability Assessment in the BioMAP Diversity Plus: hDFCGF Assay (AID 2283061).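 Note: cells exposed to compound for 24 h before the read.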 The conditions noted are these: primary human foreskin fibroblasts. Put shortly:
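Human foreskin fibroblasts in 96-well plates were treated 24 h. Total protein was measured by 0.1% SRB staining after 10% TCA fixation, read at 560 nm. Data were fitted bidirectionally against DMSO.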

Read-out in assay [5]: TIMP metallopeptidase inhibitor 1 (TIMP1), TIMP1 (gene 7076)
The assay is described as follows: BSK_hDFCGF_TIMP1: BioMAP Diversity Plus: hDFCGF Assay for TIMP metallopeptidase inhibitor 1 (TIMP1) Biomarker Activity (AID 2283062). The conditions noted are these: primary human foreskin fibroblasts; actives raise or lower the signal. Put shortly:
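Human foreskin fibroblast primary cultures dosed for 24 h; secreted/surface TIMP-1 quantified by ELISA. Bidirectional curve fitting against DMSO baseline; cytotoxicity tracked in parallel cultures by SRB total-protein staining.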

Read-out in assay [6]: Monokine induced gamma interferon (MIG), CXCL9 (gene 4283)
Put plainly: BSK_hDFCGF_MIG: BioMAP Diversity Plus: hDFCGF Assay for Monokine induced gamma interferon (MIG) Biomarker Activity (AID 2283063). The conditions noted are these: primary human foreskin fibroblasts; actives raise or lower the signal. Put shortly: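 MIG/CXCL9 measured by ELISA 24 h after dosing primary human skin fibroblasts. Activity fitted in both directions against DMSO controls. Cytotoxicity was checked in parallel cultures by SRB staining read at 560 nm.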

Read-out in assay [7]: Matrix Metallopeptidase 1 (MMP1), MMP1 (gene 4312)
The assay is described as follows: BSK_hDFCGF_MMP1: BioMAP Diversity Plus: hDFCGF Assay for Matrix Metallopeptidase 1 (MMP1) Biomarker Activity (AID 2283064). The settings on record: primary human foreskin fibroblasts; actives raise or lower the signal. Put shortly: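 Primary human foreskin fibroblasts in the hDFCGF system were dosed with test chemical, and MMP1 was measured by ELISA 24 h later. Values come from bidirectional curve fitting against the DMSO baseline.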

Read-out in assay [8]: Vascular cell adhesion molecule 1 (VCAM1), VCAM1 (gene 7412)
Put plainly: BSK_hDFCGF_VCAM1: BioMAP Diversity Plus: hDFCGF Assay for Vascular cell adhesion molecule 1 (VCAM1) Biomarker Activity (AID 2283065).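 For AC50: VCAM-1 protein level quantified by ELISA after 24 h chemical exposure.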 The conditions noted are these: primary human foreskin fibroblasts; actives raise or lower the signal. Put shortly:
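Human foreskin fibroblast primary cells dosed with chemical, VCAM-1 measured by ELISA at 24 h. Bidirectional curve fitting relative to DMSO as negative control/baseline.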

Read-out in assay [9]: Plasminogen activator inhibitor-1 (PAI1), SERPINE1 (gene 5054)
The assay is described as follows: BSK_hDFCGF_PAI1: BioMAP Diversity Plus: hDFCGF Assay for Plasminogen activator inhibitor-1 (PAI1) Biomarker Activity (AID 2283066). The conditions noted are these: primary human foreskin fibroblasts; actives raise or lower the signal. Put shortly: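 Human foreskin fibroblasts in the hDFCGF system were dosed with compound for 24 h; PAI-1 was quantified by ELISA. Bidirectional curve fitting used DMSO as negative control and baseline.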

Read-out in assay [10]: Interferon-gamma inducible Protein 10 (IP10), CXCL10 (gene 3627)
The assay is described as follows: BSK_KF3CT_IP10: BioMAP Diversity Plus: KF3CT Assay for Interferon-gamma inducible Protein 10 (IP10) Biomarker Activity (AID 2283068). The settings on record: primary human keratinocytes with fibroblasts; actives raise or lower the signal. Put shortly: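 ELISA read-out of IP-10 after 24 h chemical dosing of human skin primary co-culture (keratinocytes, foreskin fibroblasts). Gain or loss of signal relative to DMSO, bidirectional curve fit.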

The nature of assay [11]: BSK_KF3CT_SRB: Viability Assessment in the BioMAP Diversity Plus: KF3CT Assay (AID 2283069).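 Note: total protein by sulforhodamine B staining as a cytotoxicity measure; read 24 h after compound addition.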 The settings on record: primary human keratinocytes with fibroblasts. In outline:
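Human primary keratinocyte plus foreskin fibroblast co-culture exposed to chemicals for 24 h. Total protein measured by 0.1% sulforhodamine B staining after 10% TCA fixation, read at 560 nm; bidirectional fitting versus DMSO baseline.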

Read-out in assay [12]: Interleukin-1 alpha (IL1a), IL1A (gene 3552)
Put plainly: BSK_KF3CT_IL1a: BioMAP Diversity Plus: KF3CT Assay for Interleukin-1 alpha (IL1a) Biomarker Activity (AID 2283070). The conditions noted are these: primary human keratinocytes with fibroblasts; actives raise or lower the signal. Put shortly:
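Human keratinocyte plus foreskin fibroblast primary co-culture, sampled 24 h after chemical dosing. IL-1a measured by ELISA; responses fitted bidirectionally against DMSO baseline (negative control), so gain or loss of signal both count.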

Read-out in assay [13]: Matrix Metallopeptidase 9 (MMP9), MMP9 (gene 4318)
Put plainly: BSK_KF3CT_MMP9: BioMAP Diversity Plus: KF3CT Assay for Matrix Metallopeptidase 9 (MMP9) Biomarker Activity (AID 2283074). The conditions noted are these: primary human keratinocytes with fibroblasts; actives raise or lower the signal. Put shortly: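 Keratinocyte plus foreskin fibroblast human primary skin co-culture was dosed with chemical and MMP-9 was quantified by ELISA 24 h later. Bidirectional curve fitting used DMSO as negative control and activity baseline.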

Read-out in assay [14]: urokinase plasminogen activator (uPA), PLAU (gene 5328)
The assay is described as follows: BSK_KF3CT_uPA: BioMAP Diversity Plus: KF3CT Assay for urokinase plasminogen activator (uPA) Biomarker Activity (AID 2283075). The settings on record: primary human keratinocytes with fibroblasts; actives raise or lower the signal. Put shortly: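 Human keratinocyte plus foreskin fibroblast primary co-culture exposed to chemical for 24 h. uPA levels were quantified by ELISA, and activity was fitted bidirectionally against a DMSO negative-control baseline.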

Read-out in assay [15]: CD40, CD40 (gene 958)
The assay is described as follows: BSK_LPS_CD40: BioMAP Diversity Plus: LPS Assay for CD40 Biomarker Activity (AID 2283076). The conditions noted are these: primary human HUVEC with PBMC; actives raise or lower the signal. Put shortly: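 HUVEC plus PBMC co-culture stimulated with LPS; CD40 quantified by ELISA 24 h after compound dosing. Fitting was bidirectional relative to DMSO. SRB staining of parallel cultures flagged overt cytotoxicity.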

Read-out in assay [16]: E-selectin (Homo sapiens) (UniProt P16581)
Put plainly: BSK_LPS_Eselectin: BioMAP Diversity Plus: LPS Assay for Eselectin Biomarker Activity (AID 2283077). The conditions noted are these: primary human HUVEC with PBMC; actives raise or lower the signal. In outline: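 Human umbilical vein endothelial cells co-cultured with PBMC under LPS stimulation; cell-surface E-selectin measured by ELISA 24 h after dosing. Change in either direction versus DMSO, with SRB total-protein staining in parallel cultures for cytotoxicity.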

Assay [17] can be described thus: BSK_LPS_SRB: Viability Assessment in the BioMAP Diversity Plus: LPS Assay (AID 2283079).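 Note: total protein by sulforhodamine B absorbance as a cytotoxicity measure; measured one day after compound addition.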 The conditions noted are these: primary human HUVEC with PBMC. In outline: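 Co-culture of human umbilical vein endothelial cells and PBMC, read 24 h after dosing. Total protein by 0.1% SRB staining after 10% TCA fixation, absorbance at 560 nm; bidirectional fit against DMSO.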

Read-out in assay [18]: Macrophage colony-stimulating factor (MCSF), CSF1 (gene 1435)
The assay is described as follows: BSK_LPS_MCSF: BioMAP Diversity Plus: LPS Assay for Macrophage colony-stimulating factor (MCSF) Biomarker Activity (AID 2283083). The settings on record: primary human HUVEC with PBMC; actives raise or lower the signal. In outline: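 HUVEC–PBMC co-culture, M-CSF measured by ELISA 24 h after chemical dosing. Fitted in both directions relative to DMSO as negative control; overt cytotoxicity assessed by SRB total-protein staining in parallel cultures.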

Read-out in assay [19]: Tissue Factor, F3 (gene 2152)
The assay is described as follows: BSK_LPS_TissueFactor: BioMAP Diversity Plus: LPS Assay for Tissue Factor Biomarker Activity (AID 2283084). The conditions noted are these: primary human HUVEC with PBMC; actives raise or lower the signal. Put shortly: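 Human umbilical vein endothelial cells co-cultured with PBMC were dosed with compound. Cell-surface CD142 was measured by ELISA 24 h later. Activity was fitted bidirectionally against DMSO, with SRB total-protein staining in parallel cultures for cytotoxicity.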

Read-out in assay [20]: Tumor necrosis factor (Homo sapiens) (UniProt P01375)
Put plainly: BSK_LPS_TNFa: BioMAP Diversity Plus: LPS Assay for Tumour Necrosis Factor alpha (TNFa) Biomarker Activity (AID 2283085).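 For AC50: TNFa protein level quantified by ELISA in the co-culture.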 The conditions noted are these: primary human HUVEC with PBMC; actives raise or lower the signal. Put shortly: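 Human umbilical vein endothelial cells co-cultured with PBMC were exposed to test chemical and TNFa measured by ELISA 24 h after dosing. Bidirectional curve fitting was done relative to DMSO as negative control and baseline.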

Chain of E-selectin (Homo sapiens) (P16581 whole entry, looked up): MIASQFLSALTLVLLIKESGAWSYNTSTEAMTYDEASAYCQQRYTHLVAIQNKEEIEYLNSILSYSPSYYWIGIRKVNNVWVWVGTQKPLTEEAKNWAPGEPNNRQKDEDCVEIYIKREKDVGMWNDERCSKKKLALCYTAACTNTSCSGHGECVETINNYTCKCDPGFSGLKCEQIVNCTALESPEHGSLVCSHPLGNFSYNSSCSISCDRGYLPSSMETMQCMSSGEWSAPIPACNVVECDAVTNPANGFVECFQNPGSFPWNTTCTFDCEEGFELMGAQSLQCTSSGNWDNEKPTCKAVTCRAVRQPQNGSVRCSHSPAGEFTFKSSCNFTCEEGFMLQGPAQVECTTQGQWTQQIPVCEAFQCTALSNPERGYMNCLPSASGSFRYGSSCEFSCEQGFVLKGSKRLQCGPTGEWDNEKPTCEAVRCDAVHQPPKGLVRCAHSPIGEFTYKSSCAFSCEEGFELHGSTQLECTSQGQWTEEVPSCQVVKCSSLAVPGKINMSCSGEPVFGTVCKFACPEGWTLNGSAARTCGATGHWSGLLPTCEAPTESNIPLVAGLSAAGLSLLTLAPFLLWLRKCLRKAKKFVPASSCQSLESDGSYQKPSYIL
Chain of Tumor necrosis factor (Homo sapiens) (P01375 whole entry, looked up): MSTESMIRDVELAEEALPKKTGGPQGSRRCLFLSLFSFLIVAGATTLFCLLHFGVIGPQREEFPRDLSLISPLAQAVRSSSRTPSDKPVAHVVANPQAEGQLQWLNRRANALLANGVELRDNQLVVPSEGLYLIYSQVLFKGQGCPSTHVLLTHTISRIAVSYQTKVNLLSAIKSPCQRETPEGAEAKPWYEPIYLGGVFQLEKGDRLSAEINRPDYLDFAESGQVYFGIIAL

Turning to `O=c1[nH]c(Cl)c(Cl)cc1Cl`, the result in assay [1], in assay [2], in assay [3], in [4], in assay [5] and in assay [6] was inactive. Moreover, the result in assay [7], in assay [8], in [9], in assay [10], in assay [11] and in [12] was inactive. The outcome in [13], in assay [14], in assay [15], in [16], in assay [17] and in assay [18] was inactive. Besides, the result in assay [19] and in assay [20] was inactive.
`CC(C)(C)C(=O)CCl`: the outcome in assay [1], in assay [2], in assay [3], in [4], in assay [5] and in [6] was inactive. The result in assay [7], in [10], in assay [11], in [12], in assay [13] and in [14] was inactive. Also, the result in assay [16], in assay [17], in assay [19] and in [20] was inactive. Further, the AC50 (usually the concentration giving half of the maximal activity seen) in assay [8] is 12.2 µM (active); in assay [9], 0.405 µM (active); in assay [15], 28.7 µM (active); in assay [18], 30.4 µM (active).
On to `CCCOC(=O)c1ccccc1C(=O)OCCC`, for which the outcome in [1], in assay [2], in assay [3], in assay [4], in [5] and in [6] was inactive. In addition, the result in assay [7], in assay [8], in assay [9], in assay [10], in [11] and in assay [12] was inactive. Further, the result in assay [13], in assay [14], in [15], in assay [16], in [17] and in assay [19] was inactive. In addition, the half-maximal activity concentration (AC50) is 7.39 µM (active) in assay [18] and 20 µM (active) in assay [20].
